Source: PubChem BioAssay
Unmarked numbers belong to inactive results. For part of these data: Results with a measured potency or affinity are listed apart. The source made the active and inactive calls. Unless noted, no rule for the calls is given here.

Key:
[1] = antimalarial activity against Dd2 strain (AID 2302;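 active = growth inhibition above 50% at the single 2 µM test dose, taken to imply half-maximal potency below 2 µM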;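 also: 0% = DMSO untreated growth and 100% = chloroquine plus artemisinin killed control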); conditions: P. falciparum Dd2 in RBCs, LDH growth readout, 72 h; at 2 µM; active compounds read high
[2] = human hepatoma cell viability loss – ATP luminescence, cytotoxicity control for P. falciparum antimalarial project, primary screen (AID 2303;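 active = inhibition above 50%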;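 also: 0% = DMSO wells and 100% = digitonin-killed cells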); conditions: HepG2 viability, 24-48 h, at 10 µM, active compounds read high
[3] = target: L-lactate dehydrogenase (Plasmodium falciparum (isolate CDC / Honduras)) (UniProt Q27743); experiment: PfLDH activity inhibition – cell lysate, 3D7 strain, counter-screen for P. falciparum growth inhibition project (AID 2304);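 also: 0% = vehicle and 100% = reference inhibitor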; conditions: P. falciparum 3D7 crude extract, LDH APAD/NBT absorbance; at 2 µM; active compounds read high
[4] = inhibition of 3D7 malaria parasite growth – strain 3D7 (AID 2306);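 also: 0% = DMSO wells and 100% = chloroquine plus artemisinin control wells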; conditions: P. falciparum 3D7 erythrocytic growth, LDH absorbance, 72 h; at 2 µM; active compounds read high
[5] = target: Calcium-dependent protein kinase 1 (Plasmodium falciparum (isolate 3D7)) (UniProt P62344); experiment: PfCDPK1 kinase inhibitors, biochemical, TCAMS library (AID 1159585; cut-off not given, nearly all actives have IC50 up to about 0.98 µM;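 also: inhibitors leave more ATP so luminescence rises with inhibition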); conditions: recombinant PfCDPK1, Kinase-Glo ATP depletion luminescence
[6] = target: Plasmodium falciparum protein kinase 6 (PK6, PF3D7_1337100) (UniProt Q8IDW1); experiment: PfPK6 kinase inhibitors, biochemical, TCAMS library (AID 1159586); conditions: recombinant PfPK6, Kinase-Glo ATP depletion luminescence
[7] = target: Protein kinase 7 (PK7), Plasmodium falciparum 3D7 (PF3D7_0213400) (UniProt Q7YTF7); experiment: inhibition of Plasmodium PK7 catalytic activity – biochemical, TCAMS antimalarial set, Kinase-Glo luminescence (AID 1159587); conditions: recombinant PfPK7, Kinase-Glo ATP depletion luminescence
[8] = target: Calcium-dependent protein kinase 4 (Plasmodium falciparum (isolate 3D7)) (UniProt Q8IBS5); experiment: PfCDPK4 kinase inhibitors, biochemical, TCAMS library (AID 1159588; cut-off not given, nearly all actives have IC50 up to about 0.91 µM); conditions: recombinant PfCDPK4, Kinase-Glo ATP depletion luminescence
Chain of Calcium-dependent protein kinase 4 (Plasmodium falciparum (isolate 3D7)) (Q8IBS5 whole entry, looked up): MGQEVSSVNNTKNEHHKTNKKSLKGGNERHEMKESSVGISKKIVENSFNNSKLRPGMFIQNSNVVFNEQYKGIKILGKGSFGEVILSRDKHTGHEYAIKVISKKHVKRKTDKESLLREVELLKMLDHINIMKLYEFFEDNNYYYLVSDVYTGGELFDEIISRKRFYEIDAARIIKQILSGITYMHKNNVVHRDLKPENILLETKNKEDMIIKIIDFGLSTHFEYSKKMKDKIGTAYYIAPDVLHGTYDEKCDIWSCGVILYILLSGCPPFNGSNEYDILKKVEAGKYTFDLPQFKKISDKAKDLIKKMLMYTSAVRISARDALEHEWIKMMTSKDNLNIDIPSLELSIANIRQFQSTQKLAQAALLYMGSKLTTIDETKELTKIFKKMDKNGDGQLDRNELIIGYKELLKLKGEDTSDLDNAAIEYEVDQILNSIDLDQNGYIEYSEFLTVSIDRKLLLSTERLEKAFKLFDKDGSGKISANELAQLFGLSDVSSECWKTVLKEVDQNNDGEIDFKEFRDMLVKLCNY

Chain of Protein kinase 7 (PK7), Plasmodium falciparum 3D7 (PF3D7_0213400) (Q7YTF7 1-343): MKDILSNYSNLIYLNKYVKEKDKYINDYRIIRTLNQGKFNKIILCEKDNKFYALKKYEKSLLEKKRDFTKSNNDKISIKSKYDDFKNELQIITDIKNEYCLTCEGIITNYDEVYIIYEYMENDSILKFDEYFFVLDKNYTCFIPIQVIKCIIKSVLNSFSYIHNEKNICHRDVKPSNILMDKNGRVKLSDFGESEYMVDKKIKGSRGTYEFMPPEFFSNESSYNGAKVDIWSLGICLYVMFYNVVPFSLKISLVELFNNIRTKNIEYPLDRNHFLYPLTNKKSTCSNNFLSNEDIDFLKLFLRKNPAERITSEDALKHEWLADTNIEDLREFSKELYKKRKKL
Chain of Plasmodium falciparum protein kinase 6 (PK6, PF3D7_1337100) (Q8IDW1 1-305): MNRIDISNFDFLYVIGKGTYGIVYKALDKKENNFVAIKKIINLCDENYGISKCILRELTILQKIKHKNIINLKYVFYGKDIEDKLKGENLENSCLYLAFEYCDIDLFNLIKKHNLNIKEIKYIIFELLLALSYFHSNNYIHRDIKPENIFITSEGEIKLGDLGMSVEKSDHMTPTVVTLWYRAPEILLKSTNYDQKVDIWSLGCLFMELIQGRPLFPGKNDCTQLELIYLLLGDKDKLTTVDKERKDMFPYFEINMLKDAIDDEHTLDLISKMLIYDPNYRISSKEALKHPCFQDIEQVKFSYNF
Chain of L-lactate dehydrogenase (Plasmodium falciparum (isolate CDC / Honduras)) (Q27743 whole entry, looked up): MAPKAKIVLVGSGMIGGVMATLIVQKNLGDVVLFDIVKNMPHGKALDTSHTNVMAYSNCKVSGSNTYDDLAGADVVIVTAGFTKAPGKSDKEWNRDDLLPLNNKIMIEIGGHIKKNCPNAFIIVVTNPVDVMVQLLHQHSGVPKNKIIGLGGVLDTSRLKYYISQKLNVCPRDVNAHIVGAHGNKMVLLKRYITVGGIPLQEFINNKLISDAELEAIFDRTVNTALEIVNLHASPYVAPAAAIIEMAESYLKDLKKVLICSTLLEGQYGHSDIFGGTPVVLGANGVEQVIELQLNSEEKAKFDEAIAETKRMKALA
Chain of Calcium-dependent protein kinase 1 (Plasmodium falciparum (isolate 3D7)) (P62344 whole entry, looked up): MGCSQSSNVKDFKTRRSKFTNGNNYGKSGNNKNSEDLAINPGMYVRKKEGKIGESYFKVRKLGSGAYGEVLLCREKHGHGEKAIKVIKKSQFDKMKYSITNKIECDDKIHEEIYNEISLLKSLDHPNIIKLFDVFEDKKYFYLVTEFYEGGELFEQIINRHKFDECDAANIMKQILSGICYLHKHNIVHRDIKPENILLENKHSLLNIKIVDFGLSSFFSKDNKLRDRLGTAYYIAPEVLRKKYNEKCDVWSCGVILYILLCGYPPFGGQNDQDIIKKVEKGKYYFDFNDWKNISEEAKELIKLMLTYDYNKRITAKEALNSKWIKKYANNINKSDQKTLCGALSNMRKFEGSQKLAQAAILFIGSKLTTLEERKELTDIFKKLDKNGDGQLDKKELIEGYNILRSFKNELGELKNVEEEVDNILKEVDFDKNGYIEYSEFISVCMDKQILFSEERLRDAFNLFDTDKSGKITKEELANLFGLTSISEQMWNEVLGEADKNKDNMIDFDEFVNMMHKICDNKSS

Structure (SMILES) | growth inhibition [1] | inhibition [2] | inhibition [3] [%] | growth inhibition [4] | outcome [5] | outcome [6] | outcome [7] | outcome [8]
NS(=O)(=O)NCCCN1CCN(c2ccccc2)CC1 | 73% (active) | 2% | -2 | 90% (active) | inactive | inactive | inactive | inactive
Cc1noc(C)c1-c1ccc2c(Nc3ccc(Cl)cc3)c(C(N)=O)cnc2c1 | 67% (active) | 9% | 7 | 94% (active) | inactive | inactive | inactive | inactive
COc1ccc2nccc([C@@H](O)CNCCCN(C)CCOc3cc(F)cc(F)c3)c2c1 | 58% (active) | 11% | -1 | 99% (active) | inactive | inactive | inactive | inactive
O=C(NC1CCN(CC2(c3ccccc3F)CCCC2)CC1)c1ccn[nH]1 | 91% (active) | -5% | -1 | 93% (active) | inactive | inactive | inactive | inactive
COc1ccc(-c2cccc(NC(=O)c3cccc(Cl)c3)c2)cc1CN1CCN(C)CC1 | 48% | 27% | 1 | 101% (active) | inactive | inactive | inactive | inactive
O=S(=O)(NCCN1CCCC1)c1ccc(-c2cccc(CNCCc3cccs3)c2)s1 | 44% | 39% | -2 | 99% (active) | inactive | inactive | inactive | inactive
Cc1ccc(CN2CCN(Cc3cccc(NC(=O)c4ccc5ccccc5c4)c3)CC2)cc1C | 23% | 62% (active) | -4 | 89% (active) | inactive | inactive | inactive | inactive
Nc1nc(N)c2cc(C#Cc3ccc(-c4ccccc4)cc3)ccc2n1 | 3% | 20% | 0 | 94% (active) | inactive | inactive | inactive | inactive
CN(C)c1ccc(C=C2SC(=Nc3ccccc3)N(c3ccccc3)C2=O)cc1[N+](=O)[O-] | 82% (active) | 9% | 7 | 96% (active) | inactive | inactive | inactive | inactive
CN1CCC[C@H]1COc1ccc(CN2CC[C@H](NC(=O)c3ccc(Cl)c(Cl)c3)C2)cc1Cl | 44% | 53% (active) | -2 | 97% (active) | inactive | inactive | inactive | inactive
Cc1nnc2sc(-c3cccc(NC(=O)c4ccc(N5CCCCC5)c([N+](=O)[O-])c4)c3)nn12 | 20% | 3% | -3 | 87% (active) | inactive | inactive | inactive | inactive
CC1(CCc2ccccc2)N=C(N)N(Cc2ccccc2)C(=O)C1c1ccc(Cl)c(Cl)c1 (stereo unspecified) | 96% (active) | 100% (active) | -4 | 97% (active) | inactive | inactive | inactive | inactive
CCOC(=O)c1ccc(OCCOc2ccccc2)cc1 | -3% | 63% (active) | -1 | 99% (active) | inactive | inactive | inactive | inactive
C=Cc1cc(NC(=O)N2CCc3cc(OC)c(C(F)(F)F)cc32)cc(-c2cccnc2)c1 | 20% | 7% | -2 | 92% (active) | inactive | inactive | inactive | inactive
COc1cccc(-c2cc3nc4c(c(NCCCn5ccnc5)n3n2)CCCC4)c1 | 66% (active) | 10% | -2 | 100% (active) | inactive | inactive | inactive | inactive
Cc1ccc2nc(Nc3ccc(Nc4nc5ccc(C)cc5[nH]4)c(C)c3)[nH]c2c1 | 94% (active) | 12% | 6 | 99% (active) | inactive | inactive | inactive | inactive
CC1(C)N=C(N)N=C(N)N1c1ccccc1 | 1% | 16% | -4 | 98% (active) | inactive | inactive | inactive | inactive
COc1ccc2nccc([C@@H](O)CN3CCC(NCCOc4ccccc4C#N)CC3)c2c1 | 99% (active) | 10% | 2 | 101% (active) | inactive | inactive | inactive | inactive
N#Cc1ccc(CN2CCC(NC(=O)c3ccc(-c4nnc(-c5cccc6ccccc56)o4)cc3)CC2)cc1 | 14% | 37% | -2 | 98% (active) | inactive | inactive | inactive | inactive
CCNc1cc(CC)nc(Nc2ccc(C)cc2)n1 | 24% | 22% | -1 | 100% (active) | inactive | inactive | inactive | inactive
COc1csc2cc(Br)ccc12 | -5% | 6% | -3 | 101% (active) | inactive | inactive | inactive | inactive

Structure (SMILES) | growth inhibition [1] | inhibition [2] | inhibition [3] [%] | growth inhibition [4] | outcome [5] | outcome [6] | outcome [7] | outcome [8]
CC(=O)c1ccc(S(=O)(=O)N2CCC(C(=O)Nc3ccccc3N3CCCC3)CC2)cc1 | 99% (active) | -3% | -8 | 95% (active) | inactive | inactive | inactive | inactive
Cc1nc(-c2cccc(Nc3nccc(NCC(O)c4ccccc4C(F)(F)F)n3)c2)cs1 (stereo unspecified) | 50% (active) | 48% | 5 | 97% (active) | inactive | inactive | inactive | inactive
CCNc1cc(C(=O)N[C@@H](Cc2ccccc2)[C@H](O)CNC2CCC(F)(F)CC2)c(F)c(N2CCCCS2(=O)=O)c1 | 97% (active) | -5% | -1 | 100% (active) | inactive | inactive | inactive | inactive
Clc1ncnc2ncn(Cc3cccc(Br)c3)c12 | 56% (active) | -5% | 3 | 91% (active) | inactive | inactive | inactive | inactive
CC(C)C[C@@H](C(=O)N[C@@H](CCCCNC(=O)OCc1ccccc1)C(=O)Nc1nccs1)[C@H](C)N(O)C=O | 98% (active) | -2% | 8 | 99% (active) | inactive | inactive | inactive | inactive
CN(C)CCOc1cc(NC(=O)Nc2ccc(-c3ccccc3)cc2Cl)ccc1I | 93% (active) | 25% | 3 | 102% (active) | inactive | inactive | inactive | inactive
CCN1CCC(N(CCCCCCCCc2ccc(C(F)(F)F)cc2)C(=O)Cn2c(CCc3cccc(F)c3F)cc(=O)c3ccccc32)CC1 | 65% (active) | 89% (active) | 2 | 88% (active) | inactive | inactive | inactive | inactive
Cn1cc(CN2CCCC(COC(c3ccc(F)cc3)c3ccc(F)cc3)C2)cn1 (stereo unspecified) | 100% (active) | 15% | 4 | 98% (active) | inactive | inactive | inactive | inactive
CC1(C)N=C(N)N=C(N)C1c1ccc(Cl)cc1 (stereo unspecified) | -2% | 16% | 1 | 96% (active) | inactive | inactive | inactive | inactive
S=C(NN=Cc1ccccn1)Nc1ccc2c(c1)OCCO2 | 33% | 55% (active) | 6 | 82% (active) | inactive | inactive | inactive | inactive
CCCC1N=C(N)N=C(N)N1c1cccc(C(F)(F)F)c1 (stereo unspecified) | 7% | 22% | 5 | 95% (active) | inactive | inactive | inactive | inactive
CCCCOc1cc2c(cc1OCC)C(C=Cc1ccc(Cl)cc1Cl)=NCC2 | 95% (active) | -2% | -1 | 97% (active) | inactive | inactive | inactive | inactive
CN1CCN(CCCN(Cc2ccc(-c3cccc(CNC4CCCC4)c3)cc2)C(=O)/C=C/c2ccccc2)CC1 | 87% (active) | 36% | 4 | 100% (active) | inactive | inactive | inactive | inactive
CCc1cn2c3c(cc(C(=O)N[C@@H](Cc4ccccc4)[C@H](O)CNC4CCCCC4)cc13)N(C)S(=O)(=O)C2 | 99% (active) | 20% | 0 | 99% (active) | inactive | inactive | inactive | inactive
CCc1ccc(CN2CCCCC(NC(=O)c3cc(-c4ccccc4F)cs3)C2)cc1 (stereo unspecified) | 12% | 25% | -4 | 87% (active) | inactive | inactive | inactive | inactive
COc1cccc(C=Cc2nc(=O)c3ccccc3o2)c1OC | 97% (active) | -19% | 7 | 97% (active) | inactive | inactive | inactive | inactive
O=C(Nc1ccc(F)c(C(F)(F)F)c1)NC1CCN(CCCCCNC(=O)[C@@H]2C[C@H]2c2ccc(Cl)c(Cl)c2)CC1 | 16% | 96% (active) | 0 | 100% (active) | inactive | inactive | inactive | inactive
Cc1cc(NCc2ccccc2)nc(NCc2ccccc2)n1 | 18% | 21% | 5 | 91% (active) | inactive | inactive | inactive | inactive
Cc1cc(NC(=O)NCCN2CCC(NS(=O)(=O)c3cccc(Br)c3)C2)c2ccccc2n1 (stereo unspecified) | 58% (active) | 0% | -2 | 99% (active) | inactive | inactive | inactive | inactive
COc1ccc2c(NN=Cc3cccc([N+](=O)[O-])c3)cc(C)nc2c1 | 97% (active) | 18% | -6 | 101% (active) | inactive | inactive | inactive | inactive
CC(CCCC(=O)Nc1ccc(CC(C)NCCc2cccc(Cl)c2)cc1)NCCc1cccc(Cl)c1 (stereo unspecified) | 14% | 98% (active) | -3 | 101% (active) | inactive | inactive | inactive | inactive
